Paper PMC12136788
Changes are numbered by the printed parent chain. Over roughly 24,000 sequences, “enrichment r” has its median near 0.99; the highest 2% begin near 3.7. For the sample, the highest values were picked, then their nearest neighbours and some sequences at random.

B1: chr2:47387610:47387611:-_ENSG00000143933_ENST00000272298|hu_mus|FALSE|FALSE (ssRNA)
RNA: GGGAGUUCUACAGUCCGACGAUCUCCACGCAGAGUUACAGCUCCACACUUCAACAACAACAUGCUGACAGUUCCUAAAAGCUACUUUAAAAAAGGCAUAACCCAGAUGUUCCCUCAUUGGACCAACUCCAUCUAAGUUUAGAUCAACAGAGGAUUGAGCAUCA
B2: chr8:104447970:104447971:+_ENSG00000164934_ENST00000297579|hu_hu|hu_hu_hu_mus_False|88_98 (ssRNA)
RNA: GGGAGUUCUACAGUCCGACGAUCAUACACUUCCCUGCUUCGACUUUUGUCUACAGGAAAGAUUCUAAUAGACUUAUCAAAGCUGGCAGACACAAAUUCCUUCCCAGUGGGAGAGUAGUCCACAUCAAGUACUGCAGACACGUGCAACAGAGGAUUGAGCAUCA
B3: chr3:150289932:150289933:+_ENSG00000144895_ENST00000460851|hu_hu|hu_hu_hu_mus_False|28_58 (ssRNA)
RNA: GGGAGUUCUACAGUCCGACGAUCCUUGUAGUUUUUAACAUCCCAUACUUCCAUUUGUCCUCGAAGAUUUCCAAAUCCAGCUAAUACUAAUAUAUGUCCAUGAGGGCUAUAGUAGGCUGCGUUGCGAGGACCAGUCCCAAAGUCCAACAGAGGAUUGAGCAUCA
B4: chr13:51516861:51516862:+_ENSMUSG00000067586_ENSMUST00000087978|mus_mus|FALSE|FALSE (ssRNA)
RNA: GGGAGUUCUACAGUCCGACGAUCCUUGGUGACAUAGAGAAGGGCAAGGCCAAUGAUGGAGCAGAACUUCUUGGCAGUGACCUAUAUACACCAGGAGUGACAUGAGGGGAAGUCUUUAGUUAGUCAGACCAGGGUUACCUAAGGCAACAGAGGAUUGAGCAUCA
B5: chr19:5940991:5940992:-_ENSMUSG00000024833_ENSMUST00000025752|mus_hu|FALSE|FALSE (ssRNA)
RNA: GGGAGUUCUACAGUCCGACGAUCGUUCACACAGACACAGCCGAGGACAUCCUUCACGAAGUACCUCAGCUCUGACGGGAUGAUGAGGACAUCUGGGGUGACAGGCAGCUGUGCGUAAACAUAGAACGACUCAUAGUCAAUGGCCAACAGAGGAUUGAGCAUCA
B6: chr6:168291551:168291552:+_ENSG00000130396_ENST00000400822|hu_mus|motif|central (ssRNA)
RNA: GGGAGUUCUACAGUCCGACGAUCAUGUUUCUUCAUUUUCUUUGGGAUGUAGUCCGGUGGUCUCCUCUUCAACUGAAAGACGGAAAUCCCUUUGUCACUUGGCCAUUCCCUGAAGAUUUGUAAAGGACAUUCAUCAUCGUCAAGCAACAGAGGAUUGAGCAUCA
B7: chr16:50257146:50257147:+_ENSG00000121274_ENST00000436909|hu_mus|FALSE|FALSE (ssRNA)
RNA: GGGAGUUCUACAGUCCGACGAUCUAUCCGGAUGCCAGUCUUUAAGUAAUUGAAGUGCCGUCCAUAUAAUUCAAAAAACUCUAUUAAGAGAACACCAUAGUUUGUAUUGGGGAUGCAAGCAUCUUCCCUGGGAUGUAACUGAAGCAACAGAGGAUUGAGCAUCA
B8: chr1:39494447:39494448:+_ENSG00000168653_ENST00000372967|hu_mus|hu_hu_hu_mus_False|18_18 (ssRNA)
RNA: GGGAGUUCUACAGUCCGACGAUCGCACCGAGCGGCGUUCUUAUAGGGCUGUUCUGCGCUUAGGAACAUAAAGUGCCGGUCCAGGCUGAUGCCCAGCUUUUUCUGUAUGUCAAGGAAAGGCAUGGCCCUGCAGUGCCCUUGUCACAACAGAGGAUUGAGCAUCA
B9: chrX:140365796:140365797:-_ENSMUSG00000031285_ENSMUST00000033642|mus_mus|mus_mus_mus_hu_False|8_58 (ssRNA)
RNA: GGGAGUUCUACAGUCCGACGAUCCUUCUCAUUACUCAGUGCCUGCAAGGUUCUGGUUCGGUAGAAGCUACAGUGGGCACUAUGAGUGGGGCUAGGCAACCCAUUCAUCCGGGAGCCUCGCAUGUUCCUAGAUGCUUUAUCUCUCAACAGAGGAUUGAGCAUCA
B10: chr3:10015032:10015033:+_ENSMUSG00000027533_ENSMUST00000029046|mus_mus|mus_mus_mus_hu_True|1_38 (ssRNA)
RNA: GGGAGUUCUACAGUCCGACGAUCGUUUUUACCAUCACAAGUGAUGAUACAAUCUGGCUUGGCCAUUGCGCCCAUUUUUCGCAAAGCUAUUCCCACUCCUAGCUCUUUCAUGUAUUCAUCAAAGCCUUUGCUGUCCAUCAGGCGCAACAGAGGAUUGAGCAUCA
B11: chr4:6320793:6320794:+_ENSMUSG00000028249_ENSMUST00000103008|mus_mus|FALSE|FALSE (ssRNA)
RNA: GGGAGUUCUACAGUCCGACGAUCAGUAGGCAUGAUUGUGAUGGUAACCACAGUCCCAGCUGUUGACAGUAUAUCUGCAAUCUGAGCAUCCUUCAAGCCAAUGACGUUCUGUCCGUUGAUCUCACAGAUGUGGUGAUCAGUGAGCAACAGAGGAUUGAGCAUCA
B12: chr3:142455598:142455599:-_ENSMUSG00000004591_ENSMUST00000043812|mus_mus|FALSE|FALSE (ssRNA)
RNA: GGGAGUUCUACAGUCCGACGAUCGUAGAGCAUUUGAUCAAAUUAUUUGUGAGACUUUUGAGGUACAGCUUUAGUGUUAUAAUAACUUUUUAUAAAAUAUAGACUGUUUUAUCAAAAAUAUUUAUACAUUCUGUUACAAUAUAUCAACAGAGGAUUGAGCAUCA
B13: chr2:174291214:174291215:-_ENSMUSG00000016257_ENSMUST00000016401|mus_hu|FALSE|FALSE (ssRNA)
RNA: GGGAGUUCUACAGUCCGACGAUCUUGAUCAAGUCACAUAGCCUUACACCAACUUAUCAAAAAAAAAAAAAAAAAAACUACCCAAAAUAUAGUUGUAUUUUUAAAAUAACAAAUAAAUAUAUAGUCAGUUUGGAGAGACCUGGACAACAGAGGAUUGAGCAUCA
B14: chr20:57609950:57609951:-_ENSG00000101166_ENST00000355937|hu_hu|FALSE|FALSE (ssRNA)
RNA: GGGAGUUCUACAGUCCGACGAUCUGUUUUGAUCAAGUCACAUAGCCUUACACCAACUUAUCAAAAAAAAAAAAAAAAAAACUACCCAAAAUAUAGUUGUAUUUUUAAAAUAACAAAUAAAUAUAUAGUCAGUUUGGAGAGACCCAACAGAGGAUUGAGCAUCA
B15: chr2:174291214:174291215:-_ENSMUSG00000016257_ENSMUST00000016401|mus_hu|motif|central (ssRNA)
RNA: B13 RNA with U78G, A79G
B16: chr2:202488911:202488912:-_ENSG00000155755_ENST00000286196|hu_hu|FALSE|FALSE (ssRNA)
RNA: GGGAGUUCUACAGUCCGACGAUCUUUUAACAUUUUUCAUAAUAUUGAGAGAUGUUUCAGUAUUAUAUAAUCAAAAAAUCUAUUACAAAUACACAUGUAUACAUCUUAUAAAAAUACAUUUAAAAACAAAAAUGGGACAAAUACCAACAGAGGAUUGAGCAUCA
B17: chr22:42024162:42024163:+_ENSG00000196419_ENST00000405878|hu_hu|FALSE|FALSE (ssRNA)
RNA: GGGAGUUCUACAGUCCGACGAUCCUCAUCUUCACUCUGAGAUUCAAACAUAGCCUUGGAGGCAUCAACCAAAAAAAUCAAACUAUCUCUUCCUGAAUAUUUAUAGUCUCCACUUGCUUCAAGGUUCUCUUCUUGUUCUUCCUCCAACAGAGGAUUGAGCAUCA
B18: chr7:135612270:135612271:-_ENSG00000105887_ENST00000393085|hu_mus|hu_hu_hu_mus_False|8_18 (ssRNA)
RNA: GGGAGUUCUACAGUCCGACGAUCGUUUUUUUCUGAGAUGUUAAAUAGUACUUCAGUGGAAAACAAAACUUAACCUUUUAUUAAUGCGUGUUGUACCAAAAGCAGACAUUUUAGCUUGCUUCCUUUACUCAAAAUAUCAUUAAGCAACAGAGGAUUGAGCAUCA

Target: T1, UNK ZnF1-3 (human, UniProt Q9C0B0 31-174)
T1 sequence: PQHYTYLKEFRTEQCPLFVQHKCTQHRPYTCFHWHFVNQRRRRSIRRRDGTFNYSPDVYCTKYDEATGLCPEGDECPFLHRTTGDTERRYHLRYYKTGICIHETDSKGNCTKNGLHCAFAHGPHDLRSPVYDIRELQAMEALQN
Assay: nsRBNS (natural sequence RNA bind-n-seq); RBNS binding buffer (assumed for nsRBNS): 25 mM Tris pH 7.5, 150 mM KCl, 3 mM MgCl2, 0.01% Triton X-100, 500 ug/ml BSA, 20 U/ml SUPERase-In, 4 C; UNK is unkempt and MSI1 is Musashi-1; names of the RNAs are library labels; protein concentration not given here; high values mean tight binding

Compared with B1, B2 is lower in binding signal: 1.21 enrichment R for the first, 0.947 enrichment R for the second.

First: B3
Second: B4
The binding signal of the first is lower: 1.1 enrichment R for the first, 1.32 enrichment R for the second.

Compared with B5, B6 is lower in binding signal: 1.51 enrichment R for the first, 0.653 enrichment R for the second.

First: B7
Second: B8
The binding signal of the first is higher: 1.63 enrichment R for the first, 0.805 enrichment R for the second.

Compared with B9, B10 is higher in binding signal: 0.475 enrichment R for the first, 0.702 enrichment R for the second.

Compared with B11, B12 is lower in binding signal: 0.725 enrichment R for the first, 0.537 enrichment R for the second.

Compared with B13, B14 is lower in binding signal: 7.95 enrichment R for the first, 5.71 enrichment R for the second.

Going from B15 to B16, the binding signal falls from 8.06 enrichment R to 1.78 enrichment R.

First: B17
Second: B18
The binding signal of the first is higher: 1.1 enrichment R for the first, 0.545 enrichment R for the second.
